Bioassay records from PubChem BioAssay.
TDP-43 tox inh: TDP-43 toxicity inhibition in yeast. yeast TDP-43 toxicity rescue, BacTiter-Glo growth, 24 h. Potency, µM (highest dose often 46.1 µM), hits mostly activators. 45,000 tested, 0.45% active; active = well fitted activation curve with a large enough effect; note: nearly all actives have a fitted effect of over 55% in size
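TDP-43-expressing yeast, pregrown in raffinose, seeded at OD600 0.02 in galactose medium with compound for 24 hr at 30 deg C. Growth read by BacTiter-Glo luminescence, so rescue of toxicity appears as activation.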
Numbers stand for hits; - = inactive. This excerpt belongs to a sample that is enriched for hits.

SMILES	TDP-43 tox inh
O=C(CNCc1ccccn1)Nc1cc(C(F)(F)F)ccc1N1CCOCC1	-
CCC(=O)OCc1cc(=O)oc2ccc3ccccc3c12	-
CCc1nc2ccc(C(=O)N3CCN(C(=O)c4ccco4)CC3)cn2c1N(C)Cc1nccn1C	-
CCCCC(=O)NCc1ccccc1Cl	-
Cc1cc(C)c(S(=O)(=O)NCc2csc(-c3ccccc3)n2)c(C)c1	22µM
O=C(NCC1CCOCC1)c1cccc2c(-c3cccnc3)coc12	-
CN(C)C(CNc1ncnc2sccc12)c1ccccc1 (stereo not given)	-
COc1ccc(NS(=O)(=O)c2ccc(NC(=O)c3ccc(Br)cc3)cc2)nn1	-
CCC(C)c1ccc(O)c(NC(=S)NC(=O)c2cccnc2)c1 (stereo not given)	10µM
Cc1ccc(S(=O)(=O)N2CCOCC2)cc1C(=O)N1CCN(Cc2ccccc2)CC1	-
O=C1NCCN(Cc2ccc(Cl)c(F)c2)C1CC(=O)N1CCCO1 (stereo not given)	-
O=C(Nc1nnc(SCc2ccccc2)s1)c1cc2c(s1)CCCC2	-
CCn1c(SCc2cccc(C(=O)O)c2)nnc1-c1ccccc1	-
O=C(OCc1cncs1)c1ccccc1Cl	-
Cn1nnnc1SCC(=O)Nc1cc(C(F)(F)F)ccc1N1CCOCC1	-
COc1ccc(NC(=O)CO/N=C2\CCCc3nonc32)cc1	-
CC(=O)Nc1ccc(NC(=O)c2c(C)nn(Cc3ccccc3Cl)c2C)cc1	-
Cc1nc([N+](=O)[O-])c(C(=O)OCc2cccc(Br)c2)n1C	13µM
OC(CNc1ncnc2sccc12)c1ccccc1 (stereo not given)	-
Fc1ccc(Nc2ncnc3sccc23)cc1	11µM
COc1ccc(CC(=O)O/N=C(\N)c2cccc([N+](=O)[O-])c2)cc1	-
COc1cc(Cl)cc(/C=C/c2ccc3ccccc3n2)c1OC(C)=O	13µM
COc1cc(OC)cc(C(=O)OCc2ccc([N+](=O)[O-])cc2)c1	-
O=C(NCC(c1cccnc1)N1CCN(c2ccccc2F)CC1)C1CCCCC1 (stereo not given)	-
CCOC(=O)C1(CCc2ccccc2)CCN(C(=O)c2cnc(C)cn2)CC1	-
SMILES	TDP-43 tox inh
C=CCn1c(-c2ccccc2OC)n[nH]c1=S	-
CCOCCCNC(=O)Cn1cnc2c(cnn2-c2ccc(OC)cc2)c1=O	-
O=c1oc2ccccc2c(Nc2ccccc2)c1CN1CCCCC1	-
O=C(CN1CCN(Cc2ccccc2)CC1)NCc1ccccc1Cl	-
CCOC(=O)/C(C#N)=C/c1cn(CCC(=O)O)nc1-c1ccccc1	-
C=CCn1c(-c2cc(-c3ccc(C)cc3)nc3ccccc23)n[nH]c1=S	14µM
N/C(=N\OC(=O)CCCOc1ccccc1)c1ccc([N+](=O)[O-])cc1	-
Cc1c(C(=O)O)oc2c1-c1nn(Cc3ccccc3Cl)cc1CC2	11µM
O=C(O)c1nn(CCOc2c(Cl)cccc2Cl)c(=O)c2ccccc12	-
NC(=O)N/N=C/c1coc2ccc3ccccc3c2c1=O	-
CC(=O)Nc1nc(-c2ccc([N+](=O)[O-])cc2)cs1	-
N#CCCn1cc(C(=O)Nc2ccc([N+](=O)[O-])cc2)c(-c2cccs2)n1	-
COc1ccc(-c2nc(CNS(=O)(=O)c3ccccc3)cs2)cc1	-
CCOc1ccc(S(=O)(=O)N(CC(=O)NN=C2CCN(C)CC2)c2ccc(C)cc2)cc1	-
O=C(O)CCN=Cc1c(O)c2ccccc2oc1=O	-
CCOc1ccc(-c2cc(NC(=O)c3c(F)cccc3F)c(C(=O)O)s2)cc1	-
CC(C)CNC(=O)c1cccc2c(-c3cccnc3)coc12	-
c1ccc(-c2nc(N3CCOCC3)sc2-c2ccccc2)cc1	25µM
CCc1ccc2nc(NC(=O)CCCc3cccs3)sc2c1	-
COc1ccc(OCCN2CCC(C(=O)NC(c3ccccn3)c3ccccc3OC)CC2)cc1 (stereo not given)	-
COc1cccc(C(=O)NCCCNC(=O)c2cccnc2)c1	-
Cc1cc[n+](CC(=O)Nc2nc3ccccc3s2)cc1	-
Fc1ccc(-c2csc(N3CCOCC3)n2)cc1	-
COc1cc(NC(=O)c2ccc(-c3cn[nH]c3)c3ccoc23)cc(OC)c1OC	-
COc1ccc(/C=N/Nc2nnc(Cc3ccccc3)c(=O)[nH]2)cc1OC	-
SMILES	TDP-43 tox inh
O=C(NC(=S)NNC(=O)c1ccccc1O)c1cccnc1	-
Cc1cc(N/N=C/c2ccc(Cl)cc2)nc(NCc2ccccc2)n1	-
O=[N+]([O-])c1ccc(-c2nc(-c3cccs3)c(-c3cccs3)[nH]2)cc1	3.2µM
O=C(CC(=O)NCc1ccc(Cl)cc1)NCc1ccc(Cl)cc1	-
COc1c(OC(C)=O)ccc(/C=C/c2ccc3cccc(OCc4ccccc4)c3n2)c1[N+](=O)[O-]	-
COc1cc(/C=C/C(=O)O)ccc1OCc1ccc([N+](=O)[O-])cc1	-
COc1cc(/C=C/C(=O)O)ccc1OS(=O)(=O)c1ccc(C)cc1	-
CCn1c(-c2cc(-c3ccc(C)cc3)nc3ccccc23)n[nH]c1=S	-
N/C(=N\OC(=O)Cc1ccccc1)c1ccc([N+](=O)[O-])cc1	11µM
O=C(O)Cc1coc2ccc3ccccc3c12	13µM
O=C(c1ccc(Cl)cc1)C(CN1CCCCC1)c1ccccc1 (stereo not given)	-
CCOC(=O)c1oc2c(c1C)-c1nn(Cc3ccccc3Cl)cc1CC2	-
Cc1nc([N+](=O)[O-])c(C(=O)OCc2ccccc2)n1C	-
Oc1c(Cl)cc(Cl)cc1/C=C/c1ccc2cccc(O)c2n1	-
CC1CCN(c2nc(N3CCCCC3)nc(N3CCCCC3)n2)CC1	-
O=C(N/N=C/c1ccc[nH]1)c1ccc([N+](=O)[O-])cc1	-
COC(=O)C1CCN(C(=O)CN2C(=O)NC3(CCC(C)CC3)C2=O)CC1 (stereo not given)	-
Cc1ccccc1CC1(CO)CCCN(Cc2ccc(C#CC(C)(C)O)cc2)C1 (stereo not given)	-
CCn1c(CC(=O)Nc2ccccc2Cl)nnc1SCC(=O)NC1CCCC1	-
O=C(NCc1ccccc1)c1ccc(S(=O)(=O)NCc2ccco2)cc1	-
O=C(c1ccc2c(c1)N(Cc1ccccc1)C(=O)c1ccccc1S2(=O)=O)N1CCN(c2ccccn2)CC1	-
CC(C)Cc1nnc(NC(=O)c2cc3c(s2)CCC3)s1	-
COc1ccc(NC(=O)c2cccc3c(-c4cccnc4)coc23)cc1	10µM
C=CCNC(=O)c1ccc2nc(Cc3ccc(OC)cc3)oc2c1	-
Cc1[nH]c2ccccc2c1/C=N/NC(=O)CNC(=O)c1ccc2c(c1)OCCO2	-
SMILES	TDP-43 tox inh
O=C(O)c1nn(CCOc2ccc(Cl)cc2Cl)c(=O)c2ccccc12	-
O=C(Nc1nccs1)c1cc2c(s1)CCCCC2	7.1µM
O=C(CN1CCc2ccccc21)NCc1ccccc1Cl	13µM
O=C(CSc1ccc([N+](=O)[O-])cn1)Nc1cc(C(F)(F)F)ccc1N1CCOCC1	13µM
O=C(Cn1cnc2ccccc21)Nc1ccc(SC(F)F)cc1	-
O=C(Cc1cccs1)Nc1nc2ccccc2s1	16µM
O=C(O)c1nn(CCOc2cccc(Br)c2)c(=O)c2ccccc12	18µM
CCc1nc2ccc(C(=O)Nc3cccc(NS(C)(=O)=O)c3)cn2c1N(C)C(=O)Cc1ccccc1	-
O=S(=O)(NCc1csc(-c2ccccc2)n1)c1cccc(F)c1	-
COC(=O)[C@H](CC(C)C)NC(=O)CCc1nnc(COc2ccccc2)o1	-
Cc1cc(C(=O)N/N=C/c2sc(N3CCOCC3)nc2-c2ccccc2)c(C)o1	-
COc1ccc(/C=C/C(=O)O)cc1Cl	11µM
Cc1ccc([N+](=O)[O-])cc1NC(=S)NC(=O)c1cccnc1	-
